Source: PubChem BioAssay
VLA-4 inh = inhibition in human VLA-4 binding assay, primary screen, VLA-4 allosteric modulator project, MLPCN library, flow cytometry, VLA-4 expressing cells; Integrin alpha-4 (Homo sapiens), P13612; ligand binding flow cytometry; inhibition, % (about 7 µM as worked out from the volumes in the protocol); 330,000 tested, 0.2% active; in the data active means inhibition above about 50%
Pemphigus Ab inh = inhibitors of pemphigus antibody binding to DSG3, primary screen, biochemical, bead-based, flow cytometry, scFv-GFP. DSG3-coupled beads, scFv-anti-DSG3-GFP binding; active compounds read low. binding (percent of control), % at 10 µM. 310,000 tested, 0.48% active. Desmoglein-3 (Homo sapiens), P32926;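 active means binding more than 3 SD below its plate's average and above zero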;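 further: hits lower antibody fragment binding to DSG3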
PREPL inh = PREPL enzyme inhibitors, primary screen, biochemical, fluorescence polarization. inhibition, % at 5.96 µM. 320,000 tested, 0.68% active. Prolyl endopeptidase-like (Homo sapiens), Q4J6C6. recombinant PREPL, fluorescence polarization activity-based probe;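 further: 0% = enzyme with DMSO and 100% = wells lacking enzyme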
GRK2 inh = compounds blocking aptamer binding on GRK2 – biochemical, human GRK2, bead flow cytometry, HTS, primary screen. inhibition of aptamer binding, % at 10 µM. FAM-aptamer displacement from GRK2. 330,000 tested, 0.59% active. AID 488847, 2010;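 active means inhibition of aptamer binding above 40%, roughly 3 SD of noise, on plates passing a quality check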;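 further: median bead fluorescence of bound FAM aptamer so fluorescent compounds give negative values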
JMJD2C inh = inhibitors of GASC-1 histone demethylase, primary screen, biochemical, fluorescence, DELFIA europium; 330,000 tested, 0.069% active; AID 2099, 2009; inhibition, % at 2.35 µM; Lysine-specific demethylase 4C (Homo sapiens), Q9H3R0; GST-JMJD2C(1-420) H3K9me3 demethylation;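 active means more than half of a compound's replicate wells show inhibition beyond 50%, single wells judged on their own value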;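 further: signal counts dimethyl H3K9 product captured on neutravidin plate; 0% = median of DMSO wells and 100% = 0.3 times that DMSO median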
PREPL inh cf = human PREPL enzyme inhibitors, confirmation, biochemical, fluorescence polarization; shares compounds with PREPL inh; recombinant PREPL, fluorescence polarization activity probe; inhibition, % at 5.96 µM; 2,000 tested, 67% active;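 further: 0% = protein with DMSO and 100% = wells lacking protein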
Numbers without * were called inactive; i = inactive; . = not tested or not shown. Hits are enriched below; roughly 1.6% of the tested compounds scored in any of these assays. Unless noted, no stated cut-off is given here; in the data, active means inhibition above about 43%; inactive means the rest.

SMILES | VLA-4 inh | Pemphigus Ab inh | PREPL inh | GRK2 inh | JMJD2C inh | PREPL inh cf
COc1cc(/C=N/Nc2nc3c(c(=O)n(C)c(=O)n3C)n2Cc2ccccc2)ccc1OC(=O)c1ccco1 | 2 | 115 | 80* | 23 | 4 | 89*
CN(CC(=O)Nc1ccc(Cl)cc1)C(=O)c1cccc(S(=O)(=O)N2CCN(Cc3ccccc3)CC2)c1 | -16 | 106 | 55* | 2 | 3 | 68*
O=[N+]([O-])c1cc(-c2n(-c3ccccn3)c3ccccc3[n+]2-c2ccccn2)ccc1Cl | 11 | 105 | -4 | 0 | 1 | .
COc1cc(NCCCCCCCN)c2ncccc2c1 | 1 | 102 | 55* | 2 | 10 | 31
O=C(Nc1cc(Cl)ccc1N1CCCC1)C1=COCCO1 | -1 | 103 | 45* | 0 | 9 | 32
CN(C)c1ccc(C(CNC(=O)c2ccccc2Br)c2c[nH]c3ccccc23)cc1 (stereo not drawn) | -7 | 101 | 56* | 0 | 2 | 31
C[C@H]1CN(Cc2ccccc2)C(=O)[C@@H]1CC(=O)NCc1ccccc1 | -4 | 108 | 4 | 0 | -12 | .
COC(=O)CCC(=O)OC1(C)C(=O)C2=CN(Cc3ccco3)C(c3ccc(OC)cc3)=CC2=C(Br)C1=O (stereo not drawn) | -25 | . | 8 | 0 | 3 | .
C#CCOCCOCCOCCNc1nc(N2CCN(C(=O)[C@H](Cc3ccc(O)cc3)n3cc([C@@H](N)C(C)CC)nn3)CC2)nc(N2CCN(C(=O)[C@H](Cc3cc4ccccc4[nH]3)n3cc([C@@H](N)CC(C)C)nn3)CC2)n1 (stereo partly drawn) | -10 | . | 56* | 0 | -7 | 48*
O=C1N/C(=C/c2ccc(N3CCOCC3)cc2)C(=O)N1Cc1ccc(F)cc1 | 1 | 98 | 48* | 1 | 8 | 75*
CN(C)c1ccc(/C=C/C(=O)c2ccc3c(c2)OCO3)cc1 | -289 | 150 | 52* | 5 | -2 | 27
CSc1ccc2c(c1)N(CCC1CCCCN1C)c1ccccc1S2 (stereo not drawn) | 29 | 101 | 48* | 0 | -16 | 51*
O=C(Nc1nccs1)c1cccc(N2C(=O)C3C4C=CC(C4)C3C2=O)c1 (stereo not drawn) | 2 | 95 | 0 | 4 | 15 | .
COc1cccc(/C=N/NC(=O)CC2C(=O)NN=C2C)c1OC (stereo not drawn) | 2 | 108 | 3 | 1 | 2 | .
CC1(C)CC(=O)C2=C(C1)Oc1ncn(CCCn3ccnc3)c(=N)c1C2c1ccccc1 (stereo not drawn) | -10 | 110 | 13 | 1 | -4 | .
O=C(CC1C(=O)NCCN1C(=O)c1ccccc1)Nc1cc(Cl)ccc1Cl (stereo not drawn) | 4 | . | -5 | 1 | -6 | .
CC(C)[C@H](NC(=O)N1c2ccccc2NC(=O)[C@@H]1C(C)C)C(=O)N[C@@H](C(=O)O)c1ccccc1 | 29 | 105 | 5 | 0 | 5 | .
COc1cc(/C=N/n2cnnc2)ccc1OCc1ccccc1 | 13 | 92 | 46* | 0 | 0 | 42
CCCCn1c(N)c(N(CCOC)C(=O)CSc2nnc(-c3ccc(F)cc3)n2N)c(=O)[nH]c1=O | 1 | 100 | 10 | 0 | 3 | .
Cc1ccc2c(c1)c1c3n2CCCNC3CCC1 (stereo not drawn) | 12 | 105 | 45* | 0 | 86* | 44*
COC(=O)CCC(=O)OC1(C)C(=O)C2=CN(C3CCCC3)C(c3ccc(OC)cc3)=CC2=C(Br)C1=O (stereo not drawn) | -8 | 88 | 54* | 19 | 0 | 41
COc1cc(NC(C)CCCN)c2ncccc2c1 (stereo not drawn) | -21 | 115 | 57* | 0 | -10 | 39
CCc1ccc(-c2csc(NC(=O)C3=NN(c4ccccc4)C(=O)CC3)n2)cc1 | -14 | 103 | 44* | 0 | 5 | 37
C=CCn1cc(/C=N/Nc2nc3ccccc3[nH]2)c2ccccc21 | -1 | 104 | 45* | 0 | -5 | 50*
O=C(O)c1ccc(Oc2ccccc2)o1 | -4 | 104 | -6 | 1 | -6 | .
SMILES | VLA-4 inh | Pemphigus Ab inh | PREPL inh | GRK2 inh | JMJD2C inh | PREPL inh cf
Cc1ccc(N(CC(=O)NCC2CCCO2)C(=O)CCC(=O)Nc2nccs2)cc1 (stereo not drawn) | -2 | 97 | 43* | 3 | -6 | 15
Cc1ccc(CC(=O)NNC(=O)c2cccs2)cc1C | . | 109 | . | . | . | .
O=C(C1=C[C@@H](c2ccc(Br)cc2)C[C@@H](OCCCCO)O1)N1CCN(Cc2ccccc2)CC1 | . | 106 | 63* | . | -20 | 57*
CCN1CCc2nc3sc(C(=O)N4CCc5ccccc5C4)c(N)c3cc2C1 | -11 | 96 | 65* | 0 | -20 | 48*
O=C(CCc1ccccc1)Nc1ccccc1 | 1 | 90 | 3 | 0 | 4 | .
CCN1C(=O)C(O)(C2COC(C)(C)CC2=O)c2cc(Br)ccc21 (stereo not drawn) | 15 | 101 | 13 | 1 | -2 | .
Nn1c(SCC(=O)Nc2ccc(S(N)(=O)=O)cc2)nnc1-c1ccco1 | -7 | 102 | -1 | 0 | -21 | .
COc1ccc(COC(=O)Nc2cc3c(C(F)(F)F)nn(C)c3s2)cc1 | 9 | . | 45* | 0 | -9 | 36
COCCNC(=O)/C(C#N)=C/c1ccc(SC)cc1 | 7 | 81 | -7 | 2 | 11 | .
O=C(C1=C[C@@H](c2ccc(C(F)(F)F)cc2)C[C@@H](OCc2ccc(CO)cc2)O1)N1CCN(Cc2ccccc2)CC1 | 27 | 103 | 52* | 1 | 2 | 57*
COCCNC(=O)CSc1c2c(nc3ccc(Cl)cc13)CCCC2 | -6 | 104 | 14 | 1 | 9 | .
COc1ccccc1CNC(=O)COC(=O)Cc1cccs1 | 2 | 95 | 7 | 0 | -13 | .
COc1cc(NC(=O)CN2C(=O)NC(C)(c3ccc4ccccc4c3)C2=O)c(C)cc1[N+](=O)[O-] (stereo not drawn) | -8 | 105 | 58* | 2 | 4 | 42
COC(=O)C(Cc1ccccc1)NC(=O)c1ccc(C)cc1 (stereo not drawn) | 10 | 109 | 2 | 2 | -5 | .
Cn1c(NN)nc2ccccc2c1=O | -5 | 100 | 45* | 3 | -3 | 26
CC1CN(S(=O)(=O)c2cccc(C(=O)N(C)C3CCN(C)CC3)c2)CC(C)O1 (stereo not drawn) | -4 | 105 | 16 | 6 | -2 | .
Cc1noc(C)c1N=Nc1ccc(Br)cc1C(=O)O | -7 | 103 | -2 | 1 | -19 | .
